From PubChem BioAssay
Where “and” joins values, the source holds several entries; their conditions need not be identical. Equal entries are not always repeated. Records with an inconclusive call do not appear. Calls of active or inactive are those of the source. Unless noted, the limit is not given here; nearly all actives have AC50 up to about 30 µM.

Legend:
[1] = viability loss in pontine glioma line – cell-based, SU-DIPG-XIII, MIPE4.0, CellTiter-Glo, qHTS, dose response (AID 1347061; cut-off not given, nearly all actives have AC50 up to about 37 µM;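 also: cells exposed to compound for 48 hours before readout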); conditions: CellTiter-Glo ATP luminescence
[2] = viability loss in pontine glioma line – cell-based, JHH-DIPG-1, MIPE4.0, CellTiter-Glo, qHTS, dose response (AID 1347062; cut-off not given, nearly all actives have AC50 up to about 27 µM;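 as to AC50: cells exposed to compound for two days before readout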); conditions: JHH-DIPG-1 viability, CellTiter-Glo ATP luminescence
[3] = viability loss in pontine glioma line – cell-based, SU-DIPG-IV, MIPE4.0, CellTiter-Glo, qHTS, dose response (AID 1347063); conditions: CellTiter-Glo ATP luminescence;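 also: compound exposure lasted 48 hours before the viability readout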
[4] = growth inhibition of DIPG cells – cell-based, MIPE4.0 library, CellTiter-Glo luminescence, qHTS (AID 1347066); conditions: SU-DIPG-VI viability, CellTiter-Glo ATP luminescence;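 also: cells exposed to compound for 48 hours before readout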
[5] = viability loss with induced miR-34 in A549 – imaging, A549 dox-inducible miR-34, nuclei and caspase counts, primary screen (AID 1347080;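 active = compounds whose cell count with miR-34 switched on is under 0.7 times the count with it off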); conditions: A549 miR-34 inducible, Hoechst nuclei count, 48 h
[6] = MELAS cybrid and Rieske KO viability enhancers – cell-based, MELAS cybrids, Rieske KO mouse fibroblasts, CellTiter-Glo, primary screen (AID 1508586;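 active = mean z-score across replicates of 1.96 or higher in either the MELAS or the Rieske mutant cell line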;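 also: z relative to plate mean and SD of compound and empty wells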); conditions: low glucose
[7] = growth inhibition of DIPG cells – cell-based, MIPE5.0 library, qHTS (AID 1347068; cut-off not given, nearly all actives have IC50 up to about 30 µM); conditions: SU-DIPG-XXV viability
[8] = growth inhibition, single agent or in combination, cell-based, chromothripsis tumors, cisplatin or BGB combos (AID 1671449; in the data active = inhibition above about 80%;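 also: cells exposed for 96 hours; 0% = vehicle DMSO and 100% = killing by high DMSO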); conditions: LFS_MB_P medulloblastoma cells
[9] = growth inhibition, single agent and combos, cell-based, chromothripsis tumors, cisplatin or BGB combos (AID 1671450; in the data active = inhibition above about 80%;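 also: cells exposed to compound for four days; 0% = vehicle DMSO and 100% = cell killing by high DMSO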); conditions: HDN33 neuroblastoma cells, stronger effect = higher value
[10] = growth inhibition, single agents and combos, ICB984, cell-based, cisplatin or BGB combos, synergistic combos for chromothripsis tumors (AID 1671451; call rule not given here;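 also: cells exposed for 96 hours before readout; 0% = vehicle DMSO and 100% = killing by high DMSO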); conditions: ICB984 medulloblastoma cells, drug combinations, stronger effect = higher value
[11] = growth inhibition, single agents and combos, HTB85, cell-based, BGB or cisplatin IC20 combos, synergistic combos for chromothripsis tumors (AID 1671453; in the data active = inhibition above about 80%;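 also: cells exposed for 96 hours before readout; 0% = vehicle DMSO and 100% = high DMSO killing control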); conditions: HTB85 osteosarcoma cells, drug combinations, stronger effect = higher value
[12] = growth inhibition, MDA-MB-436, cell-based, BGB or cisplatin combos, synergistic combos for chromothripsis tumors (AID 1671458; call rule not given here;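 also: cells exposed for 96 hours; 0% = vehicle DMSO and 100% = killing by high DMSO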); conditions: MDA-MB-436 breast carcinoma growth inhibition, drug combinations, stronger effect = higher value
[13] = BT084 cell growth, single and combined drugs, ICGC_MB145, cisplatin and BGB IC40 combos (AID 1671461; in the data active = inhibition above about 80%;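 also: cells exposed to drugs for 96 hours; 0% = vehicle DMSO and 100% = high DMSO full killing control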); conditions: BT084 medulloblastoma cells, drug combinations, stronger effect = higher value
[14] = RCMB18 cell growth, single agent and combined, cisplatin and BGB IC40 combos (AID 1671462; in the data active = inhibition above about 80%;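 also: cells exposed to compound for four days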); conditions: RCMB18 medulloblastoma cells, stronger effect = higher value
[15] = CRL1545 cell growth, single agent and combined, cisplatin and BGB IC20 combos (AID 1671464; in the data active = inhibition above about 80%;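 also: cells exposed to compound for 96 hours before readout; 0% = vehicle DMSO and 100% = high DMSO killing control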); conditions: CRL1545 osteosarcoma cells, stronger effect = higher value
[16] = JHH-DIPG-1 glioma cell viability, MIPE5.0 library, CellTiter-Glo luminescence, qHTS (AID 1347067; cut-off not given, nearly all actives have AC50 up to about 26 µM;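 also: cells exposed to compound for 48 hours before readout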); conditions: JHH-DIPG-1 glioma viability, CellTiter-Glo ATP luminescence
[17] = compounds altering HSF1 focus formation in cells – imaging, Selleck Cancer Library (AID 1347162; in the data active = plate-normalised HSF1 focus index below about 0.46); conditions: human cells, HSF1 nuclear foci imaging, at 10 µM; SSMD: measured here: HSF1 foci SSMD mean; cell count: measured here: cell number; plate-normalised HSF1 focus index: stronger effect = lower value
[18] = stronger effect = lower value, cell number ratio, induced over uninduced
[19] = measured here: relative caspase fold change +Dox/-Dox
[20] = measured here: total cells with miR-34 induction, stronger effect = lower value
[21] = measured here: total cells without miR-34 induction
[22] = MELAS cybrid survival, CellTiter-Glo 48 h, stronger effect = higher value
[23] = Rieske KO mouse fibroblast survival, CellTiter-Glo 72 h
[24] = measured here: with BGB IC20 combination, at 0.5 µM
[25] = measured here: with cisplatin IC20 combination, at 0.5 µM

SMILES: CC(C)(O)Cn1c(NC(=O)c2ccc(-c3cn[nH]c3)s2)nc2cc(CN3CCOCC3)ccc21
- AC50 [1]: 2.64 µM (active)
- AC50 [2]: 0.743 µM (active)
- AC50 [3]: 1.48 µM (active)
- AC50 [4]: 2.64 µM (active)

SMILES: COc1cc2c(cc1OC)[C@@H]1Cc3ccc(OC)c(OC)c3CN1CC2
- outcome [1]: inactive
- outcome [2]: inactive
- outcome [3]: inactive
- outcome [4]: inactive
- fold change [5, 18]: 0.902 (inactive)
- fold change [5, 19]: 0.654
- cell count [5, 20]: 9170
- cell count [5, 21]: 10200
- z-score [6, 22]: -0.395 (inactive)
- z-score [6, 23]: 0.428

SMILES: C[C@]12C=CC(=O)N[C@@H]1CC[C@@H]1[C@@H]2CC[C@]2(C)[C@@H](C(=O)Nc3cc(C(F)(F)F)ccc3C(F)(F)F)CC[C@@H]12
- outcome [1]: inactive
- outcome [2]: inactive
- outcome [3]: inactive

SMILES: O=C(O)[C@H]1O[C@H](Oc2cc3oc(-c4ccccc4)cc(=O)c3c(O)c2O)[C@H](O)[C@@H](O)[C@@H]1O
- outcome [1]: inactive
- outcome [2]: inactive
- outcome [3]: inactive
- outcome [4]: inactive

SMILES: Cc1cnn(C)c1C(=O)Nc1cc(Nc2ccc3c(/C=C/c4ccccn4)n[nH]c3c2)ccc1F
- AC50 [1]: 13.2 µM (active)
- AC50 [2]: 18.7 µM (active)
- AC50 [3]: 14.8 µM (active)
- AC50 [4]: 18.7 µM (active)

SMILES: CCCCCCCCCCCCc1ccc(S(=O)(=O)Nc2nncs2)cc1
- outcome [1]: inactive
- outcome [2]: inactive
- outcome [3]: inactive
- outcome [4]: inactive
- outcome [7]: inactive
- fold change [5, 18]: 0.927 (inactive)
- fold change [5, 19]: 1.16
- cell count [5, 20]: 8010
- cell count [5, 21]: 8650
- z-score [6, 22]: 0.533 (inactive)
- z-score [6, 23]: 0.0837

SMILES: N=C1S/C(=C\c2ccc(-c3ccc4c(c3)C(=O)NC4=O)o2)C(=O)N1c1ccc(Br)cc1
- outcome [1]: inactive
- outcome [2]: inactive
- outcome [3]: inactive
- outcome [4]: inactive
- outcome [7]: inactive

SMILES: CC1(C)C(=O)N(CCN2CCC(C(=O)c3ccc(F)cc3)CC2)c2ccccc21
- outcome [1]: inactive
- outcome [2]: inactive
- outcome [3]: inactive
- fold change [5, 18]: 0.986 (inactive)
- fold change [5, 19]: 1.27
- cell count [5, 20]: 7420
- cell count [5, 21]: 7530

SMILES: O=C(Nc1cc2cc[nH]c2cn1)c1ccccc1
- AC50 [1]: 14.8 µM (active)
- AC50 [2]: 5.9 µM (active)
- AC50 [3]: 3.32 µM (active)
- AC50 [4]: 14.8 µM (active)
- fold change [5, 18]: 0.982 (inactive)
- fold change [5, 19]: 0.194
- cell count [5, 20]: 8430
- cell count [5, 21]: 8590
- z-score [6, 22]: -0.697 (inactive)
- z-score [6, 23]: -2.76

SMILES: O=C(O)CO.[NH2-].[NH2-].[Pt+2]
- outcome [1]: inactive
- outcome [2]: inactive
- outcome [3]: inactive
- outcome [4]: inactive
- inhibition ([8]; at 0.5 µM, stronger effect = higher value): -35.8% (inactive)
- inhibition ([8]; measured here: combination with BGB IC20, at 0.005 µM): -22.6%
- inhibition ([8]; measured here: combination with BGB IC40, at 0.005 µM): -55.5%
- inhibition ([8]; measured here: combination with BGB IC40, at 0.05 µM): -20.9%
- inhibition ([8]; measured here: combination with cisplatin, at 0.5 µM, stronger effect = higher value): -40.8%
- inhibition ([8]; measured here: combination with cisplatin, at 5 µM, stronger effect = higher value): -22.9%
- inhibition ([9]; BGB combo, at 5 µM): -38.9%
- inhibition ([9]; at 0.5 µM): 11.9% (inactive)
- inhibition ([9]; cisplatin combo, at 5 µM): 6.72%
- inhibition [9, 24]: 3.13%
- inhibition [9, 25]: 36.3%
- inhibition ([9]; single agent, at 5 µM): -22.5%
- inhibition ([10]; BGB IC20 combo, at 0.005 µM): -33.3%
- inhibition ([10]; BGB IC40 combo, at 0.005 µM): -24.4%
- inhibition ([10]; BGB IC40 combo, at 0.05 µM): -27.5%
- inhibition ([10]; at 0.5 µM): -23.1% (inactive)
- inhibition ([10]; cisplatin combo, at 0.05 µM): -34.1%
- inhibition ([10]; cisplatin combo, at 0.5 µM): -33.3%
- inhibition ([10]; cisplatin combo, at 5 µM): -25.6%
- inhibition ([10]; measured here: 5 uM single agent, at 5 µM): -2.84%
- inhibition ([11]; at 0.5 µM): 1.55% (inactive)
- inhibition ([11]; measured here: with BGB IC20, at 0.5 µM): 26.1%
- inhibition ([11]; measured here: with BGB IC20, at 5 µM): -2.11%
- inhibition ([11]; measured here: with cisplatin IC20, at 0.5 µM): -15.5%
- inhibition ([11]; measured here: with cisplatin IC20, at 5 µM): -7.66%
- inhibition ([11]; single agent, at 5 µM): -0.083%
- inhibition ([12]; at 0.5 µM): -15.3% (inactive)
- inhibition ([12]; measured here: BGB combination, at 0.5 µM): -9.4%
- inhibition ([12]; measured here: BGB combination, at 5 µM): 1.16%
- inhibition ([12]; measured here: cisplatin combination, at 0.5 µM): -35.5%
- inhibition ([12]; measured here: cisplatin combination, at 5 µM): -23.8%
- inhibition ([13]; at 0.5 µM): -4.94% (inactive)
- inhibition ([13]; cisplatin combination, at 0.5 µM): 2.17%
- inhibition ([13]; cisplatin combination, at 5 µM): -267%
- inhibition ([13]; measured here: BGB IC40 combination 0.05 uM, at 0.05 µM): -15.1%
- inhibition ([13]; single agent, at 5 µM): -4.36%
- inhibition ([14]; at 0.5 µM): -16.2% (inactive)
- inhibition ([14]; cisplatin combo, at 5 µM): 4.38%
- inhibition ([14]; measured here: BGB IC40 combination, at 0.05 µM): -28.2%
- inhibition ([14]; measured here: combination with cisplatin, at 0.5 µM): 6.48%
- inhibition ([14]; single agent, at 5 µM): -8.12%
- inhibition ([15]; at 0.5 µM): -2.61% (inactive)
- inhibition [15, 24]: -12.1%
- inhibition [15, 25]: 0.578%
- inhibition ([15]; single agent, at 0.05 µM): -10.5%
- inhibition ([15]; single agent, at 5 µM): -18%

SMILES: Nc1nc(=O)n([C@H]2CSC(CO)O2)cc1F (some centres undefined)
- outcome [1]: inactive
- outcome [2]: inactive
- outcome [3]: inactive
- outcome [4]: inactive

SMILES: NC(N)=Nc1nc(CSCCC(N)=NS(N)(=O)=O)cs1
- outcome [1]: inactive
- outcome [2]: inactive
- outcome [3]: inactive
- outcome [4]: inactive
- fold change [5, 18]: 0.921 (inactive) and 0.901 (inactive) and 0.846 (inactive)
- fold change [5, 19]: 1.73 and 0.639 and 1.03
- cell count [5, 20]: 9300 and 8340 and 7700
- cell count [5, 21]: 10100 and 9260 and 9100
- z-score [6, 22]: 0.605 (inactive) and -0.262 (inactive)
- z-score [6, 23]: -0.158 and 0.443

SMILES: COC1=C2C[C@@H](C)C[C@H](OC)[C@H](O)[C@@H](C)/C=C(\C)[C@H](OC(N)=O)[C@@H](OC)/C=C/C=C(\C)C(=O)NC(=CC1=O)C2=O
- AC50 [1]: 0.372 µM (active)
- AC50 [2]: 0.296 µM (active)
- AC50 [3]: 0.526 µM (active)
- AC50 [4]: 2.35 µM (active)

SMILES: Nc1nc2[nH]cc(CCc3ccc(C(=O)N[C@@H](CCC(=O)O)C(=O)O)cc3)c2c(=O)[nH]1
- outcome [1]: inactive
- outcome [2]: inactive
- outcome [3]: inactive
- outcome [4]: inactive
- outcome [16]: inactive
- outcome [7]: inactive
- fold change [5, 18]: 1.36 (inactive)
- fold change [5, 19]: 0.473
- cell count [5, 20]: 3100
- cell count [5, 21]: 2280
- SSMD [17]: -2.05
- cell count [17]: 7280
- plate-normalised HSF1 focus index [17]: 0.87 (inactive)
- z-score [6, 22]: -0.725 (inactive)
- z-score [6, 23]: -0.391

SMILES: CCN1C[C@H](C)n2c(c(O)c3c(=O)n(Cc4ccc(F)c(Cl)c4)nc(C(=O)NC)c32)C1=O
- outcome [1]: inactive
- outcome [2]: inactive
- outcome [3]: inactive
- outcome [4]: inactive

SMILES: COC(=O)N[C@H](C(=O)N1CCC[C@H]1c1ncc(-c2ccc(-c3ccc(-c4cnc([C@@H]5CCCN5C(=O)[C@@H](NC(=O)OC)C(C)C)[nH]4)cc3)cc2)[nH]1)C(C)C
- outcome [1]: inactive
- outcome [2]: inactive
- AC50 [3]: 26.4 µM (active)
- AC50 [16]: 23.5 µM (active)
